Assay results taken from PubChem BioAssay (NCATS).
Inconclusive results are not listed. Calls of active or inactive are those of the source. Unless noted, the rule behind the calls is not given here.

Assays:
[1] = qHTS Assay for Identifying Gametocytocidal Compounds (AID 743244; active = well fitted curve in the direction sought with a large enough effect; an effect the other way counts as inactive or inconclusive; note: potency is the fitted concentration of half-maximal effect;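 for max response: % is set by controls: 0 for no effect and ±100 for the full control effect; actives lower the fluorescent signal which means gametocytes are killed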); settings: P. falciparum 3D7 stage III-V gametocytes, alamarBlue, 72 h; max response: stronger effect = lower value
How it was run: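 Late gametocytes (III–V), P. falciparum 3D7; 72 h drug, then 24 h alamarBlue; resazurin reduction read by fluorescence.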

[2] = qHTS profiling of the MIPE4 collection as inhibitors of Plasmodium falciparum (3D7) proliferation (AID 743344);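 note: scaled between DMSO vehicle wells and 0.29 µM artemisinin as full inhibition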; settings: P. falciparum 3D7 in erythrocytes, SYBR Green DNA fluorescence, 72 h; at 28.5 µM (top of the series) unless noted
How it was run: (§1)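 Parasite DNA was quantified by SYBR Green I fluorescence (ex 485, em 535 nm) after overnight lysis in saponin/Triton buffer at room temperature. Cultures at 0.3% parasitemia and 2.5% hematocrit were first exposed to compound for 72 h at 37 C; signals were normalised to artemisinin (0.29 uM) and vehicle wells.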

[3] = qHTS profiling of the MIPE4 collection as inhibitors of Plasmodium falciparum (DD2) proliferation (AID 743345); settings: P. falciparum Dd2 in erythrocytes, SYBR Green DNA, 72 h; at 28.5 µM (top of the series) unless noted
How it was run: as §1

[4] = qHTS profiling of the MIPE4 collection as inhibitors of Plasmodium falciparum (DD2) proliferation (Rep 2) (AID 743346); settings: P. falciparum Dd2 in erythrocytes, SYBR Green DNA, 72 h; at 28.5 µM (top of the series) unless noted
How it was run: as §1

[5] = qHTS profiling of the MIPE4 collection as inhibitors of Plasmodium falciparum (HB3) proliferation (AID 743347);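 note: plate controls were DMSO vehicle wells for no effect and artemisinin wells for full effect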; settings: P. falciparum HB3 in erythrocytes, SYBR Green DNA, 72 h; at 28.5 µM (top of the series) unless noted
How it was run: as §1

[6] = High-throughput drug toxicity screening in the BPDCN cell line Gen2.2 (AID 1224824); settings: Gen2.2 BPDCN cells; at 45.8 µM (top of the series) unless noted;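 note: cells exposed to compounds for 48 h before reading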
How it was run: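 CellTiter-Glo luminescence read after 48 h compound exposure at 37 C defines viability; percent activity set with DMSO as 100% and bortezomib (9.2 uM final) as 0%. 500 exponentially growing cells per well, RPMI plus 10% FBS.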

[7] = qHTS profiling for inhibitors of Plasmodium falciparum (DD2) proliferation (AID 743323); settings: lower = more inhibition; at 28.7 µM (top of the series) unless noted
How it was run: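 P. falciparum Dd2-infected erythrocytes (0.3% parasitemia, 2.5% hematocrit) exposed 72 h at 37 C, 5% CO2. Lysis with SYBR Green, overnight at room temperature, fluorescence 485/535 nm; normalized to 0.29 uM artemisinin and DMSO.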

[8] = qHTS profiling for inhibitors of Plasmodium falciparum (HB3) proliferation (AID 743324; active = well fitted curve in the direction sought with a large enough effect; an effect the other way counts as inactive or inconclusive;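 note: 100% = DMSO vehicle wells and 0% = artemisinin-treated control wells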); settings: Plasmodium falciparum HB3 blood-stage proliferation; at 28.7 µM (top of the series) unless noted
How it was run: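 SYBR Green fluorescence (485 ex/535 em) of lysed cultures, incubated overnight at room temperature in the dark, quantifies parasite DNA. Infected erythrocytes at 0.3% parasitemia and 2.5% hematocrit were exposed 72 h; values normalized to DMSO and 0.29 uM artemisinin controls.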

For `CC1(C)CCC(C)(C)c2cc(NC(=O)c3ccc(C(=O)O)cc3)ccc21`, the max response [1] was 7.33% (inactive), the parasite growth, % of DMSO control [2] was 23.1% and the parasite growth remaining, % of DMSO control (lower = more inhibition) [3] was 86.1%. It also gave a parasite growth, % of control (lower = inhibition) [4] of 27%, a growth, % of control [5] of 49.3% and a cell viability, % of control (lower = more cytotoxic) [6] of 73.5%.
For `CN(C)C(=O)COC(=O)Cc1ccc(OC(=O)c2ccc(N=C(N)N)cc2)cc1`, the max response [1] was 10.2% (inactive), the parasite growth, % of DMSO control [2] was 75% and the parasite growth remaining, % of DMSO control (lower = more inhibition) [3] was 93%. The parasite growth, % of control (lower = inhibition) [4] was 43%, the growth, % of control [5] was 101% and the cell viability, % of control (lower = more cytotoxic) [6] was 129%.
In the case of `O=C(CS(=O)Cc1ccco1)NCC=CCOc1cc(CN2CCCCC2)ccn1` (stereo not given), the parasite growth, % of DMSO control [2] is reported as 78%, the parasite growth remaining, % of DMSO control (lower = more inhibition) [3] is reported as 95.7% and the parasite growth, % of control (lower = inhibition) [4] is reported as 53.3%. For the same compound, the growth, % of control [5] was 86.8% and the cell viability, % of control (lower = more cytotoxic) [6] was 120%.
Compound `Clc1ccc2c(N3CCN(CCCN4CCN(c5ccnc6cc(Cl)ccc56)CC4)CC3)ccnc2c1` has a parasite growth, % of DMSO control [2] of 18.8% [at 9.64 µM], a parasite growth remaining, % of DMSO control (lower = more inhibition) [3] of 9.96% [at 9.64 µM] and a parasite growth, % of control (lower = inhibition) [4] of 21.1% [at 9.64 µM]. For the same compound, the growth, % of control [5] was 14.1% [at 9.64 µM] and the cell viability, % of control (lower = more cytotoxic) [6] was 88.7% [at 23.2 µM].
With `Cc1ccc(C(=O)c2cc(O)c(O)c([N+](=O)[O-])c2)cc1` the max response [1] was 2.67% (inactive), the parasite growth, % of DMSO control [2] was 82.6% and the parasite growth remaining, % of DMSO control (lower = more inhibition) [3] was 93.6%. The parasite growth, % of control (lower = inhibition) [4] was 82.4%, the growth, % of control [5] was 92.8% and the cell viability, % of control (lower = more cytotoxic) [6] was 52.4%.
Work on `CCN(CC)CCOc1ccc(Cc2ccccc2)cc1` yielded a parasite growth, % of DMSO control [2] of 58.8%, a parasite growth remaining, % of DMSO control (lower = more inhibition) [3] of 74.1% and a parasite growth, % of control (lower = inhibition) [4] of 36.4%. For the same compound, the growth, % of control [5] was 84.7% and the cell viability, % of control (lower = more cytotoxic) [6] was 158%.
For `Cc1c(C(=O)NN2CCCCC2)nn(-c2ccc(Cl)cc2Cl)c1-c1ccc(Cl)cc1`, the max response [1] was 2.34% (inactive), the parasite growth, % of DMSO control [2] was 6.76% and the parasite growth remaining, % of DMSO control (lower = more inhibition) [3] was 8.4%. For the same compound, the parasite growth, % of control (lower = inhibition) [4] was 17.7%, the growth, % of control [5] was 8.97% and the cell viability, % of control (lower = more cytotoxic) [6] was 24.4%.
For `NC(=O)Cc1cccc(C(=O)c2ccccc2)c1N`, the max response [1] was 5.12% (inactive), the parasite growth remaining, % of DMSO control (lower = more inhibition) [3] was 98.5% and the growth, % of control [5] was 95.3%. For the same compound, the cell viability, % of control (lower = more cytotoxic) [6] was 108%.
Work on `Cc1cc(C2CCCCC2)n(O)c(=O)c1` yielded an activity, percent of control [7] of 0.27%, a remaining proliferation (% of control), lower = more inhibition [8] of -0.0898% and a parasite growth, % of DMSO control [2] of 6.27%. It also gave a parasite growth remaining, % of DMSO control (lower = more inhibition) [3] of 7.36%, a parasite growth, % of control (lower = inhibition) [4] of 17.5% and a growth, % of control [5] of 9.38%. The cell viability, % of control (lower = more cytotoxic) [6] was 17%.
In the case of `O=C(OC1C[C@H]2CC[C@@H](C1)[N+]21CCCC1)C(O)(c1ccccc1)c1ccccc1` (stereo not given in full), the max response [1] is reported as -10.3% (inactive), the growth, % of control [5] is reported as 17.4% and the cell viability, % of control (lower = more cytotoxic) [6] is reported as 120%.
With `CCCOc1ccc2nc(NC(=O)OC)[nH]c2c1` the max response [1] was -3.98% (inactive), the parasite growth, % of DMSO control [2] was 82.7% and the parasite growth remaining, % of DMSO control (lower = more inhibition) [3] was 92%. The parasite growth, % of control (lower = inhibition) [4] was 126%, the growth, % of control [5] was 99.5% and the cell viability, % of control (lower = more cytotoxic) [6] was 86.8%.
In the case of `CCCCCCCCOc1ccccc1C(=O)Nc1ccc(C(=O)OCC[N+](C)(CC)CC)cc1`, the parasite growth, % of DMSO control [2] is reported as 9.2%, the parasite growth remaining, % of DMSO control (lower = more inhibition) [3] is reported as 5.8% and the parasite growth, % of control (lower = inhibition) [4] is reported as 26.3%. For the same compound, the growth, % of control [5] was 8.46% and the cell viability, % of control (lower = more cytotoxic) [6] was 52.3%.
Work on `CN(C)[C@@H](CCOc1cccc2ccccc12)c1ccccc1` yielded a parasite growth, % of DMSO control [2] of 18.8%, a parasite growth remaining, % of DMSO control (lower = more inhibition) [3] of 14.4% and a growth, % of control [5] of 15.2%. The cell viability, % of control (lower = more cytotoxic) [6] was 165%.
For `CCC1=C(C)CN(C(=O)NCCc2ccc(S(=O)(=O)NC(=O)NC3CCC(C)CC3)cc2)C1=O` (stereo not given), the max response [1] was 36.8% (inactive), the parasite growth, % of DMSO control [2] was 98.4% and the parasite growth remaining, % of DMSO control (lower = more inhibition) [3] was 91.8%. The parasite growth, % of control (lower = inhibition) [4] was 85.1%, the growth, % of control [5] was 99.4% and the cell viability, % of control (lower = more cytotoxic) [6] was 114%.
For `Clc1ccc(C(Cn2ccnc2)OCc2ccsc2Cl)c(Cl)c1` (stereo not given), the Potency [1] was 6.31 µM (active), the parasite growth, % of DMSO control [2] was 4.99% and the parasite growth remaining, % of DMSO control (lower = more inhibition) [3] was 7.57%. It also gave a parasite growth, % of control (lower = inhibition) [4] of 15.9%, a growth, % of control [5] of 8.47% and a cell viability, % of control (lower = more cytotoxic) [6] of 75.4%.
`Cc1cc(Cl)ccc1OCCCC(=O)NO` gave a parasite growth, % of DMSO control [2] of 34.3%, a parasite growth remaining, % of DMSO control (lower = more inhibition) [3] of 72.9% and a parasite growth, % of control (lower = inhibition) [4] of 42.1%. It also gave a growth, % of control [5] of 41.9% and a cell viability, % of control (lower = more cytotoxic) [6] of 21.7%.
For `O=P(O)(O)C(O)(Cn1ccnc1)P(=O)(O)O`, the max response [1] was 13.2% (inactive), the parasite growth, % of DMSO control [2] was 103% [at 9.64 µM] and the parasite growth, % of control (lower = inhibition) [4] was 94.2% [at 9.64 µM]. It also gave a cell viability, % of control (lower = more cytotoxic) [6] of 109% [at 23.2 µM].
`COCCCN1CCC(NC(=O)c2cc(Cl)c(N)c3c2OCC3)CC1` gave a parasite growth, % of DMSO control [2] of 28.3%, a parasite growth remaining, % of DMSO control (lower = more inhibition) [3] of 51.1% and a parasite growth, % of control (lower = inhibition) [4] of 38%. The growth, % of control [5] was 15.7% and the cell viability, % of control (lower = more cytotoxic) [6] was 418%.
For `N=C(N=C(N)N)N1CCOCC1`, the max response [1] was 0.738% (inactive), the parasite growth, % of DMSO control [2] was 106% and the parasite growth remaining, % of DMSO control (lower = more inhibition) [3] was 96.2%. The parasite growth, % of control (lower = inhibition) [4] was 93.1%, the growth, % of control [5] was 101% and the cell viability, % of control (lower = more cytotoxic) [6] was 139%.
